± gives the standard deviation of the averaged measurements. Whole data set: some 1,600 compounds, median “normalized growth (OD600, IQM-normalized) in LPM” near 1, cut for the lowest 2% near 0.014. The sample holds the lowest values, similar compounds and a random draw of the others, so the mix is not that of the screen.
Each compound was assayed on Salmonella enterica serovar Typhimurium SL1344 (assay: normalized growth (OD600, IQM-normalized) in LPM (fraction of plate interquartile mean); higher = more bacterial growth (less inhibition)). Conditions: LPM pH 5.8; 10 µM; 16 h.

Q: With `[O-][n+]1ccccc1[S-].[O-][n+]1ccccc1[S-].[Zn+2]` as the compound, how does the normalized growth read?
A: Its normalized growth is 0.00799 ± 0.00024.

Q: How did the normalized growth turn out when `CCn1cc(C(=O)O)c(=O)c2cc3c(cc21)OCO3` was run?
A: Its normalized growth is 0.00952 ± 0.00073.

Q: `Oc1ccc(Cl)cc1Cc1cc(Cl)ccc1O` was tested. Which normalized growth did it give?
A: Its normalized growth is 0.895 ± 0.086.

Q: `Oc1noc2c1CCNC2` was tested. Which normalized growth did it give?
A: The normalized growth was 0.948 ± 0.041.

Q: How did the normalized growth turn out when `C[CH2][Hg][S]c1ccccc1C(=O)[O-].[Na+]` was run?
A: Its normalized growth is 0.00984 ± 0.0003.

Q: How did the normalized growth turn out when `O=[N+]([O-])C(Br)(CO)CO` was run?
A: Its normalized growth is 0.786 ± 0.02.

Q: `CCCCOC(=O)c1ccccc1C(=O)OCCCC` was tested. Which normalized growth did it give?
A: The normalized growth was 1.363 ± 0.0046.

Q: With `CCOP(=S)(OCC)Oc1nc(Cl)c(Cl)cc1Cl` as the compound, how does the normalized growth read?
A: The normalized growth was 1.33 ± 0.11.

Q: How did the normalized growth turn out when `CC(C)=CC1C(C(=O)OCc2cccc(Oc3ccccc3)c2)C1(C)C` (stereo not given) was run?
A: Its normalized growth is 0.894 ± 0.04.

Q: For `Cc1ccc(O)cc1.Cc1cccc(O)c1.Cc1ccccc1O`, which normalized growth is on record?
A: The normalized growth was 0.955 ± 0.19.

Q: Which normalized growth does the source give for `CC[C@H]1CN2CC[C@H]1C[C@@H]2[C@@H](O)c1ccnc2ccc(OC)cc12` here?
A: Its normalized growth is 0.912 ± 0.022.

Q: With `C[N+]1(C)CCCC(OC(=O)C(O)(c2ccccc2)c2ccccc2)C1` (stereo not given) as the compound, how does the normalized growth read?
A: The normalized growth was 1.1 ± 0.011.

Q: For `CC(Cc1ccc(O)cc1)NCC(O)c1cc(O)cc(O)c1` (stereo not given), which normalized growth is on record?
A: The normalized growth was 1.087 ± 0.0059.

Q: With `O=C([O-])Cc1ccccc1.[Na+]` as the compound, how does the normalized growth read?
A: Its normalized growth is 1.14 ± 0.026.

Q: Which normalized growth does the source give for `Oc1ccc2c3c1O[C@H]1[C@@H](O)CC[C@@]4(O)[C@@H](C2)N(CC2CCC2)CC[C@]314` here?
A: Its normalized growth is 0.92 ± 0.12.

Q: `Oc1ccc(Cl)cc1` was tested. Which normalized growth did it give?
A: Its normalized growth is 0.971 ± 0.012.

Q: With `CC(=O)[O][Hg][c]1ccccc1` as the compound, how does the normalized growth read?
A: Its normalized growth is 0.0096 ± 0.00029.

Q: `CC(C)(O)C(Cl)(Cl)Cl` was tested. Which normalized growth did it give?
A: The normalized growth was 1 ± 0.032.

Q: With `C[N+]12CCC(CC1)C(OC(=O)C(O)(c1ccccc1)c1ccccc1)C2` (stereo not given) as the compound, how does the normalized growth read?
A: The normalized growth was 1.05 ± 0.026.

Q: For `Oc1cc(Cl)ccc1Oc1ccc(Cl)cc1Cl`, which normalized growth is on record?
A: Its normalized growth is 0.00811 ± 0.00016.

Q: For `O=[N+]([O-])O[C@@H]1CO[C@H]2[C@@H]1OC[C@@H]2O`, which normalized growth is on record?
A: The normalized growth was 1.11 ± 0.026.

Q: How did the normalized growth turn out when `CC(C)C[C@H]1C(=O)N2CCC[C@H]2[C@]2(O)O[C@](NC(=O)[C@@H]3C=C4c5cccc6[nH]c(Br)c(c56)C[C@H]4N(C)C3)(C(C)C)C(=O)N12` was run?
A: Its normalized growth is 0.947 ± 0.03.

Q: Which normalized growth does the source give for `O=C1CCO1` here?
A: The normalized growth was 0.959 ± 0.039.

Q: Which normalized growth does the source give for `NP(N)(=O)NC(=O)c1ccc(F)cc1` here?
A: Its normalized growth is 1.06 ± 0.017.

Q: How did the normalized growth turn out when `NC(=O)C[S+]([O-])C(c1ccccc1)c1ccccc1` (stereo not given) was run?
A: The normalized growth was 0.865 ± 0.082.
